PubChem BioAssay AID1159580 (chemical genetic matrix, 2015)
About 2,000 (36%) of roughly 5,500 compounds were called active. Another 18% or so got no clear call; they are omitted. Rule as the data show it: active = normalized growth mostly below about 0.91 (no sharp cut-off); inconclusive = no clear call, values can overlap the other calls; inactive = mostly above about 0.92. The list shows a part of the results.

Test: chemical genetic growth profiling, strain panel (AID 1159580);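 also: tested at 20 µM; growth read once vehicle control cultures reached saturation at 30 °C; 1 = growth at the plate median or of vehicle wells; lower values mean less growth of the strain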
Conditions: growth OD
[1] = S. cerevisiae deletion strains, locus YDL101C, strain DUN1, stronger effect = lower value
[2] = S. cerevisiae deletion strains, locus YHR030C, strain SLT2, stronger effect = lower value

Measured: normalized growth

CN(C)/C=C1\CSc2ccc(Cl)cc2C1=O
inactive: S. cerevisiae deletion strains, locus YAR019C, strain CDC15, stronger effect = lower value 0.927 | S. cerevisiae deletion strains, locus YBL105C, strain PKC1, stronger effect = lower value 0.957 | S. cerevisiae deletion strains, locus YBR135W, strain CKS1, stronger effect = lower value 0.965 | S. cerevisiae deletion strains, locus YBR136W, strain MEC1, stronger effect = lower value 0.949 | S. cerevisiae deletion strains, locus YBR160W, strain CDC28, stronger effect = lower value 0.95 | S. cerevisiae deletion strains, locus YDL017W, strain CDC7, stronger effect = lower value 0.953 | S. cerevisiae deletion strains, locus YDL028C, strain MPS1, stronger effect = lower value 0.953 | [1] 0.975 | S. cerevisiae deletion strains, locus YDL108W, strain KIN28, stronger effect = lower value 0.947 | S. cerevisiae deletion strains, locus YDL132W, strain cdc53, stronger effect = lower value 0.956 | S. cerevisiae deletion strains, locus YDL214C, strain PRR2, stronger effect = lower value 0.763 | S. cerevisiae deletion strains, locus YDR052C, strain DBF4, stronger effect = lower value 0.967 | S. cerevisiae deletion strains, locus YDR054C, strain cdc34, stronger effect = lower value 0.94 | S. cerevisiae deletion strains, locus YDR226W, strain ADK1, stronger effect = lower value 0.947 | S. cerevisiae deletion strains, locus YDR477W, strain SNF1, stronger effect = lower value 0.832 | S. cerevisiae deletion strains, locus YER133W, strain GLC7, stronger effect = lower value 0.811 | S. cerevisiae deletion strains, locus YFL009W, strain cdc4, stronger effect = lower value 0.944 | S. cerevisiae deletion strains, locus YFL029C, strain CAK1, stronger effect = lower value 0.932 | S. cerevisiae deletion strains, locus YFR003C, strain YPI1, stronger effect = lower value 0.952 | S. cerevisiae deletion strains, locus YFR028C, strain CDC14, stronger effect = lower value 0.942 | S. cerevisiae deletion strains, locus YGR040W, strain KSS1, stronger effect = lower value 0.832 | S. cerevisiae deletion strains, locus YGR052W, strain FMP48, stronger effect = lower value 0.799 | S. cerevisiae deletion strains, locus YGR092W, strain DBF2, stronger effect = lower value 0.824 | S. cerevisiae deletion strains, locus YHR079C, strain IRE1, stronger effect = lower value 0.555 | S. cerevisiae deletion strains, locus YHR082C, strain KSP1, stronger effect = lower value 0.758 | S. cerevisiae deletion strains, locus YHR205W, strain SCH9, stronger effect = lower value 0.75 | S. cerevisiae deletion strains, locus YIL147C, strain SLN1, stronger effect = lower value 0.928 | S. cerevisiae deletion strains, locus YJL128C, strain PBS2, stronger effect = lower value 1.01 | S. cerevisiae deletion strains, locus YJL157C, strain FAR1, stronger effect = lower value 0.775 | S. cerevisiae deletion strains, locus YJR016C, strain ILV3, stronger effect = lower value 0.965 | S. cerevisiae deletion strains, locus YJR066W, strain TOR1 (second series), stronger effect = lower value 0.728 | S. cerevisiae deletion strains, locus YJR066W, strain TOR1, stronger effect = lower value 0.633 | S. cerevisiae deletion strains, locus YKL048C, strain ELM1, stronger effect = lower value 0.937 | S. cerevisiae deletion strains, locus YKL067W, strain YNK1, stronger effect = lower value 0.771 | S. cerevisiae deletion strains, locus YKL101W, strain HSL1, stronger effect = lower value 0.861 | S. cerevisiae deletion strains, locus YKL193C, strain SDS22, stronger effect = lower value 0.938 | S. cerevisiae deletion strains, locus YKL203C, strain TOR2, stronger effect = lower value 0.886 | S. cerevisiae deletion strains, locus YLR133W, strain CKI1, stronger effect = lower value 0.799 | S. cerevisiae deletion strains, locus YLR403W, strain SFP1, stronger effect = lower value 0.792 | S. cerevisiae deletion strains, locus YMR001C, strain CDC5, stronger effect = lower value 0.941 | S. cerevisiae deletion strains, locus YMR205C, strain PFK2 (second series), stronger effect = lower value 0.872 | S. cerevisiae deletion strains, locus YMR277W, strain FCP1, stronger effect = lower value 0.943 | S. cerevisiae deletion strains, locus YNL006W, strain LST8, stronger effect = lower value 0.952 | S. cerevisiae deletion strains, locus YNL020C, strain ARK1, stronger effect = lower value 0.817 | S. cerevisiae deletion strains, locus YNL161W, strain CBK1, stronger effect = lower value 0.955 | S. cerevisiae deletion strains, locus YNL183C, strain NPR1, stronger effect = lower value 0.559 | S. cerevisiae deletion strains, locus YNL207W, strain RIO2, stronger effect = lower value 0.922 | S. cerevisiae deletion strains, locus YNL222W, strain SSU72, stronger effect = lower value 0.955 | S. cerevisiae deletion strains, locus YNL307C, strain MCK1 (second series), stronger effect = lower value 0.822 | S. cerevisiae deletion strains, locus YOL078W, strain AVO1, stronger effect = lower value 0.95 | S. cerevisiae deletion strains, locus YOL136C, strain PFK27, stronger effect = lower value 0.691 | S. cerevisiae deletion strains, locus YOR061W, strain CKA2, stronger effect = lower value 0.831 | S. cerevisiae deletion strains, locus YOR119C, strain RIO1, stronger effect = lower value 0.862 | S. cerevisiae deletion strains, locus YOR231W, strain MKK1, stronger effect = lower value 0.595 | S. cerevisiae deletion strains, locus YOR329C, strain SCD5, stronger effect = lower value 0.953 | S. cerevisiae deletion strains, locus YPL031C, strain PHO85, stronger effect = lower value 0.825 | S. cerevisiae deletion strains, locus YPL153C, strain RAD53, stronger effect = lower value 0.752 | S. cerevisiae deletion strains, locus YPL204W, strain HRR25, stronger effect = lower value 0.802 | S. cerevisiae deletion strains, locus YPL209C, strain IPL1, stronger effect = lower value 0.954 | S. cerevisiae deletion strains, locus YPR025C, strain CCL1, stronger effect = lower value 0.962 | S. cerevisiae deletion strains, locus YPR106W, strain ISR1, stronger effect = lower value 0.95 | S. cerevisiae deletion strains, locus YPR111W, strain DBF20, stronger effect = lower value 0.947 | S. cerevisiae deletion strains, strain NNK1, stronger effect = lower value 0.941 | S. cerevisiae deletion strains, strain TSCII, stronger effect = lower value 0.942
active: S. cerevisiae deletion strains, locus YER123W, strain YCK3, stronger effect = lower value 0.565 | S. cerevisiae deletion strains, locus YFR019W, strain FAB1, stronger effect = lower value 0.771 | [2] 0.311 | S. cerevisiae deletion strains, locus YJL095W, strain BCK1, stronger effect = lower value 0.444 | S. cerevisiae deletion strains, locus YLR113W, strain HOG1, stronger effect = lower value 0.537 | S. cerevisiae deletion strains, locus YML070W, strain DAK1, stronger effect = lower value 0.618 | S. cerevisiae deletion strains, locus YPL256C, strain CLN2, stronger effect = lower value 0.627

CN(C)/C=C1\CSc2ccc(F)cc2C1=O
inactive: S. cerevisiae deletion strains, locus YDR150W, strain NUM1, stronger effect = lower value 0.885 | S. cerevisiae deletion strains, locus YLR058C, strain SHM2 (second series), stronger effect = lower value 1.01 | S. cerevisiae deletion strains, locus YNL322C, strain KRE1, stronger effect = lower value 0.995
active: S. cerevisiae deletion strains, locus YAL013W, strain DEP1, stronger effect = lower value 0.909 | S. cerevisiae deletion strains, locus YBR229C, strain ROT2, stronger effect = lower value 0.719 | S. cerevisiae deletion strains, locus YCL061C, strain MRC1, stronger effect = lower value 0.812 | [1] 0.291 | S. cerevisiae deletion strains, locus YDL134C, strain PPH21, stronger effect = lower value 0.119 | S. cerevisiae deletion strains, locus YEL061C, strain CIN8, stronger effect = lower value 0.613 | S. cerevisiae deletion strains, locus YGR078C, strain PAC10, stronger effect = lower value 0.787 | S. cerevisiae deletion strains, locus YGR229C, strain SMI1, stronger effect = lower value 0.861 | [2] 0.102 | S. cerevisiae deletion strains, locus YHR087W, strain rtc3, stronger effect = lower value 0.753 | S. cerevisiae deletion strains, locus YJR043C, strain POL32, stronger effect = lower value 0.908 | S. cerevisiae deletion strains, locus YJR075W, strain HOC1, stronger effect = lower value 0.74 | S. cerevisiae deletion strains, locus YKL190W, strain CNB1, stronger effect = lower value 0.0876 | S. cerevisiae deletion strains, locus YLR039C, strain RIC1, stronger effect = lower value 0.429 | S. cerevisiae deletion strains, locus YLR085C, strain ARP6, stronger effect = lower value 0.154 | S. cerevisiae deletion strains, locus YLR262C, strain YPT6, stronger effect = lower value 0.517 | S. cerevisiae deletion strains, locus YML094W, strain GIM5, stronger effect = lower value 0.658 | S. cerevisiae deletion strains, locus YMR219W, strain ESC1, stronger effect = lower value 0.821 | S. cerevisiae deletion strains, locus YMR263W, strain SAP30, stronger effect = lower value 0.903 | S. cerevisiae deletion strains, locus YMR307W, strain GAS1, stronger effect = lower value 0.291 | S. cerevisiae deletion strains, locus YNL153C, strain GIM3, stronger effect = lower value 0.852 | S. cerevisiae deletion strains, locus YNL298W, strain CLA4 (second series), stronger effect = lower value 0.415 | S. cerevisiae deletion strains, locus YNR030W, strain Alg12, stronger effect = lower value 0.119 | S. cerevisiae deletion strains, locus YPL055C, strain LGE1, stronger effect = lower value 0.787 | S. cerevisiae deletion strains, locus YPL241C, strain CIN2, stronger effect = lower value 0.103 | S. cerevisiae deletion strains, locus YPR135W, strain CTF4, stronger effect = lower value 0.303 | S. cerevisiae strains, strain wild type, stronger effect = lower value 0.491
